Results as given in PubChem BioAssay (NCATS).
Where “and” joins values, the source holds several entries; their conditions need not be identical. Equal values may be shown once. Records with an inconclusive call do not appear. Where a call stands in place of a potency, no number is given. Calls of active or inactive are those of the source. Unless noted, the call rests on the fitted dose curve; in most records, active means well fitted curve in the direction sought with a large enough effect; inconclusive means small, poorly fitted or top-dose-only effect, or another doubt; inactive means no such curve, though single readings can be large; an effect the other way counts as inactive or inconclusive.

Columns and labels:
[1] = qHTS Assay for Lipid Storage Modulators (AID 1519; calls by dose curve); details: Drosophila S3 cells, BODIPY lipid droplet/cell ratio, laser cytometry, cells loaded with oleic acid
Procedure, shortened: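 Cells seeded at 5,000 per well were treated with compounds over a concentration series and loaded with oleic acid (400 uM, as added). Lipid droplet fluorescence (488 nm excitation, 500-530 nm channel) was read by laser-scanning cytometry and normalized to 20 uM Triacsin C.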

[2] = molecular target: alpha-glucosidase (Oryza sativa, rice) (UniProt Q653V4); test: Counterscreen for Glucocerebrosidase Inhibitors: qHTS Assay for Rice alpha-Glucosidase at pH 5.0 (AID 997); details: rice alpha-glucosidase enzyme activity; series mostly up to 76.9 µM
Procedure, shortened: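 Endpoint fluorogenic assay at pH 5.0: compounds (0.7 nM to 77 uM) titrated against 4 nM rice enzyme and 400 uM 4-MU-alpha-glucoside for 20 min at room temperature; NaOH/glycine stop, read ex 365/em 440 nm, Hill-fitted AC50.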

[3] = Validation of Assay for Modulators of Lamin A Splicing (AID 1459; active means well fitted curve in the direction sought with a large enough effect in the signal ratio; the % refers to the signal ratio;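 further: cells exposed to compound for two days before reading; ratio rise marks activators and ratio drop marks inhibitors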); details: Lamin A splicing dual RFP/GFP fluorescence reporter; series mostly up to 9.22 µM
Procedure, shortened: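 HeLa S3 lamin A-EGFP/DsRed2 stable clone, 600 cells/well, Opti-MEM 2% FBS; compounds by pin tool; 48 hrs, 37 °C/5% CO2; Acumen 488 nm scan, objects 10-100 um; GFP/RFP intensity ratio.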

[4] = Cell Viability - LYMP2-016 (AID 984); details: LYMP2-016 lymphoblastoid cell viability, qHTS; series mostly up to 92.2 µM;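 further: cells exposed to compound for 24 hours at 37 °C; nearly all actives have a fitted effect of over 55% in size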
Procedure, shortened: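 Cells were seeded at 2500 per well and rested 5 hr before a 24 hr compound exposure at 37 C. Viability was then gauged as cellular ATP by luciferase luminescence, with AC50 values fitted to the Hill equation.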

[5] = Cell Viability - LYMP2-018 (AID 985); details: LYMP2-018 lymphoblastoid cells, viability (qHTS); series mostly up to 92.2 µM; further: nearly all actives have a fitted effect of over 50% in size
Procedure, shortened: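 2500 cells/well; 5 hr 37 C; cmpd 24 hr 37 C, complete medium; CellTiter-Glo 30 min RT; luminescence. Tetraoctylammonium bromide positive control. AC50 via Hill fit.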

[6] = Cell Viability - LYMP2-020 (AID 986); details: series mostly up to 92.2 µM;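 further: cells exposed to compound for 24 h at 37 °C; nearly all actives have a fitted effect of over 55% in size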
Procedure, shortened: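 qHTS, 2500 cells/well; 5 hr then 24 hr compound exposure, 37 C; CellTiter-Glo luminescence after 30 min RT; ATP decrease taken as cytotoxicity; AC50 via Hill equation; tetraoctylammonium bromide positive control.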

[7] = Cell Viability - LYMP2-022 (AID 987); details: LYMP2-022 lymphoblastoid cell viability; series mostly up to 92.2 µM; further: nearly all actives have a fitted effect of over 55% in size
Procedure, shortened: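 Luminescent ATP read-out (CellTiter-Glo, 30 min, RT) after 24 hr, 37 C compound exposure of 2500 human lymphoblastoid cells/well in complete medium. Cytotoxicity taken as concentration-dependent ATP loss; AC50 from standard Hill equation.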

[8] = Cell Viability - LYMP2-026 (AID 989); details: LYMP2-026 lymphoblastoid cell viability, qHTS; series mostly up to 92.2 µM;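 further: cells exposed to compound for 24 h at 37 °C; nearly all actives have a fitted effect of over 50% in size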
Procedure, shortened: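 qHTS cytotoxicity: 2500 cells/well, 5 hr 37 C, compound 24 hr 37 C, CellTiter-Glo 30 min RT, luminescence. Tetraoctylammonium bromide positive control. AC50 via standard Hill fit.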

[9] = Cell Viability - LYMP1-002 - Assay at 40 hr (AID 994); details: LYMP1-002 lymphoblastoid cell viability; series mostly up to 92.2 µM; further: nearly all actives have a fitted effect of over 60% in size
Procedure, shortened: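 qHTS cytotoxicity; 2500 cells/well, 5 hr 37 C settle, compound 40 hr 37 C. CellTiter-Glo, 30 min RT, luminescence (ATP). Concentration-response, Hill fit → AC50. Pos. ctrl tetraoctylammonium bromide.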

[10] = molecular target: Alpha-galactosidase A (Homo sapiens) (UniProt P06280); test: Counterscreen for Glucocerebrosidase Inhibitors: qHTS Assay for Human alpha-Galactosidase at pH 4.5 (AID 992); details: purified enzyme, fluorogenic substrate; series mostly up to 76.9 µM
Sequence of Alpha-galactosidase A (Homo sapiens) (P06280 whole entry, looked up): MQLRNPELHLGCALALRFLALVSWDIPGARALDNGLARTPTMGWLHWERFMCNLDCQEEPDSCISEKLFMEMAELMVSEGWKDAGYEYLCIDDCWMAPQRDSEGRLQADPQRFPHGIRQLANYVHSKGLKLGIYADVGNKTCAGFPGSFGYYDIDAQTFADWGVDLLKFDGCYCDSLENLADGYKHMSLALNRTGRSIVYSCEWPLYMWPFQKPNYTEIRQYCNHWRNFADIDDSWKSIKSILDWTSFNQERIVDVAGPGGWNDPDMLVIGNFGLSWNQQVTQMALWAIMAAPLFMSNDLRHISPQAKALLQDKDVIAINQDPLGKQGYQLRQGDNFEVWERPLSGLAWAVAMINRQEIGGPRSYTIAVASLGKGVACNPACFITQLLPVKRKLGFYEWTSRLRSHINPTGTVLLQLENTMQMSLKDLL
Procedure, shortened: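 Fluorogenic 1536-well qHTS at pH 4.5 (citrate, Tween-20): 2 nM enzyme, 80 uM 4-MU-alpha-galactoside, 20 min room temperature, NaOH/glycine stop. Titration 0.7 nM to 77 uM, data normalized to no-enzyme and full-activity controls, Hill-fitted AC50.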

[11] = measured here: cell count channel max response
[12] = measured here: lipid channel max response

CCC1(C)CC(=O)NC1=O (stereo unspecified)
activity change, negative = inhibition ([1]; at 57.5 µM (top of the series)): 5.33% (inactive) and 1.46% (inactive)
max response [1, 11]: 13.5% and 40.9%
max response [1, 12]: 22.9% and 41%

Cn1cnc2c1c(=O)[nH]c(=O)n2C
outcome [2]: inactive
outcome [3]: inactive
activity change, negative = inhibition ([1]; at 25.7 µM (top of the series)): -1.11% (inactive)
activity change, negative = inhibition ([1]; at 57.5 µM (top of the series)): -1.44% (inactive) and 2.73% (inactive)
max response [1, 11]: -1.67% and 17.8% and 14.4%
max response [1, 12]: -0.915% and 15.2% and 17.5%

CCCNCC(O)COc1ccccc1C(=O)CCc1ccccc1 (stereo unspecified)
activity change, negative = inhibition ([1]; at 57.5 µM (top of the series)): 6.61% (inactive) and -1.46% (inactive)
max response [1, 11]: 8.1% and 22.1%
max response [1, 12]: 14% and 22.1%

NC(CO)C(=O)NNCc1ccc(O)c(O)c1O (stereo unspecified)
outcome [3]: inactive
activity change, negative = inhibition ([1]; at 57.5 µM (top of the series)): 13.3% (inactive)
max response [1, 11]: 25.8%
max response [1, 12]: 46.4%

CC(C)NCC(O)c1ccc(O)c(O)c1 (stereo unspecified)
outcome [4]: inactive
outcome [5]: inactive
outcome [6]: inactive
outcome [7]: inactive
outcome [8]: inactive
Potency [9]: inactive
outcome [3]: inactive
activity change, negative = inhibition ([1]; at 57.5 µM (top of the series)): 4.99% (inactive) and 0.312% (inactive) and 1.86% (inactive)
max response [1, 11]: 14.1% and -2.95% and -6.8%
max response [1, 12]: 18.9% and -2.86% and -5.68%

CC(C)NCC(O)COc1ccc(CCOCC2CC2)cc1 (stereo unspecified)
activity change, negative = inhibition ([1]; at 57.5 µM (top of the series)): -2.88% (inactive)
max response [1, 11]: -16.9%
max response [1, 12]: -20.2%

Clc1ccc2c(c1)C(N1CCNCC1)=Nc1ccccc1O2
outcome [2]: inactive
outcome [3]: inactive
activity change, negative = inhibition ([1]; at 25.7 µM (top of the series)): -5.1% (inactive)
activity change, negative = inhibition ([1]; at 57.5 µM (top of the series)): 3.92% (inactive) and 1.18% (inactive)
max response [1, 11]: -3.99% and 1.39% and 11.5%
max response [1, 12]: -7.98% and 5.5% and 12.2%

CC(=O)OCC(CCn1cnc2cnc(N)nc21)COC(C)=O
activity change, negative = inhibition ([1]; at 57.5 µM (top of the series)): 8.16% (inactive)
max response [1, 11]: 10.2%
max response [1, 12]: 23.5%

O=C(c1ccc(F)cc1)C1CCN(CCn2c(=O)[nH]c3ccccc3c2=O)CC1
outcome [2]: inactive
outcome [3]: inactive
activity change, negative = inhibition ([1]; at 57.5 µM (top of the series)): 3.6% (inactive) and 3.32% (inactive)
max response [1, 11]: 11.4% and 58.6%
max response [1, 12]: 27.6% and 62%

CC(C(=O)O)c1cccc(C(=O)c2ccccc2)c1 (stereo unspecified)
outcome [3]: inactive

CCOC(=O)C(C)(C)Oc1ccc(Cl)cc1
outcome [2]: inactive
outcome [3]: inactive

NCCc1cnc[nH]1
outcome [2]: inactive
outcome [3]: inactive

N[C@@H](Cc1c[nH]c2ccc(O)cc12)C(=O)O
outcome [4]: inactive
outcome [5]: inactive
outcome [6]: inactive
outcome [7]: inactive
outcome [8]: inactive
outcome [10]: inactive
Potency [9]: inactive
outcome [2]: inactive
outcome [3]: inactive

O=C1N(c2ccccc2)c2ccccc2C1(Cc1ccncc1)Cc1ccncc1
outcome [2]: inactive
outcome [3]: inactive

CN1CCN(C2=Nc3cc(Cl)ccc3Nc3ccccc32)CC1
outcome [10]: inactive
outcome [2]: inactive
outcome [3]: inactive

CC12CC3CC(C)(C1)CC(N)(C3)C2
activity change, negative = inhibition ([1]; at 57.5 µM (top of the series)): 7.67% (inactive) and 1.43% (inactive)
max response [1, 11]: 15.3% and 15.6%
max response [1, 12]: 26.5% and 20.5%

Cc1cn([C@H]2C=C[C@@H](CO)O2)c(=O)[nH]c1=O
outcome [4]: inactive
outcome [5]: inactive
outcome [6]: inactive
outcome [7]: inactive
outcome [8]: inactive
outcome [10]: inactive
Potency [9]: inactive
outcome [2]: inactive
activity change, negative = inhibition ([1]; at 57.5 µM (top of the series)): 1.52% (inactive)
max response [1, 11]: -10.8%
max response [1, 12]: -8.91%

CS(=O)(=O)Nc1ccc([N+](=O)[O-])cc1Oc1ccccc1
outcome [10]: inactive
outcome [2]: inactive
activity change, negative = inhibition ([1]; at 25.7 µM (top of the series)): -1.76% (inactive)
activity change, negative = inhibition ([1]; at 57.5 µM (top of the series)): 14.1% (inactive)
max response [1, 11]: 3.21% and 14.6%
max response [1, 12]: 2.41% and 33.1%

Cc1cc(C(C)(C)C)c(O)c(C)c1CC1=NCCN1
outcome [2]: inactive
activity change, negative = inhibition ([1]; at 25.7 µM (top of the series)): -3.48% (inactive)
activity change, negative = inhibition ([1]; at 57.5 µM (top of the series)): -2.77% (inactive) and 10.3% (inactive)
max response [1, 11]: -11.5% and -13.2% and 34.1%
max response [1, 12]: -16% and -15.4% and 53.3%

Cc1ccccc1N1C(=O)c2cc(S(N)(=O)=O)c(Cl)cc2NC1C (stereo unspecified)
outcome [10]: inactive
outcome [2]: inactive
activity change, negative = inhibition ([1]; at 57.5 µM (top of the series)): 5.05% (inactive) and -0.764% (inactive)
max response [1, 11]: 11.3% and 51.4%
max response [1, 12]: 18.3% and 52%

COc1ccc2c(c1)c(CC(=O)O)c(C)n2C(=O)c1ccc(Cl)cc1
outcome [4]: inactive
outcome [5]: inactive
outcome [6]: inactive
outcome [7]: inactive
outcome [8]: inactive
outcome [10]: inactive
Potency [9]: inactive
outcome [2]: inactive
activity change, negative = inhibition ([1]; at 25.7 µM (top of the series)): 0.248% (inactive)
activity change, negative = inhibition ([1]; at 57.5 µM (top of the series)): 13.5% (inactive)
max response [1, 11]: 4.07% and 38%
max response [1, 12]: -0.937% and 62.5%

Clc1ccccc1C(c1ccccc1)(c1ccccc1)n1ccnc1
outcome [10]: inactive
outcome [2]: inactive
activity change, negative = inhibition ([1]; at 25.7 µM (top of the series)): 2.04% (inactive)
activity change, negative = inhibition ([1]; at 57.5 µM (top of the series)): 9.89% (inactive)
max response [1, 11]: -13.7% and 9.45%
max response [1, 12]: -11.4% and 22.8%

CN(C)CCOC(c1ccccc1)c1ccccc1
outcome [10]: inactive
outcome [2]: inactive
activity change, negative = inhibition ([1]; at 25.7 µM (top of the series)): -4.2% (inactive)
activity change, negative = inhibition ([1]; at 57.5 µM (top of the series)): 0.806% (inactive)
max response [1, 11]: -10.1% and 40.8%
max response [1, 12]: -13% and 41%

Cc1ccc(-c2cc(C(F)(F)F)nn2-c2ccc(S(N)(=O)=O)cc2)cc1
outcome [4]: inactive
outcome [5]: inactive
outcome [6]: inactive
outcome [7]: inactive
outcome [8]: inactive
Potency [9]: inactive
activity change, negative = inhibition ([1]; at 57.5 µM (top of the series)): 7.63% (inactive)
max response [1, 11]: 18.8%
max response [1, 12]: 30%

CN1CCC(=C2c3ccccc3C=Cc3ccccc32)CC1
outcome [10]: inactive
outcome [2]: inactive
activity change, negative = inhibition ([1]; at 25.7 µM (top of the series)): -4.01% (inactive)
activity change, negative = inhibition ([1]; at 57.5 µM (top of the series)): 0.516% (inactive)
max response [1, 11]: 4.35% and -11%
max response [1, 12]: -0.358% and -12.9%

Nc1ccn([C@H]2CC[C@@H](CO)O2)c(=O)n1
outcome [4]: inactive
outcome [5]: inactive
outcome [6]: inactive
outcome [7]: inactive
outcome [8]: inactive
Potency [9]: inactive
outcome [2]: inactive
activity change, negative = inhibition ([1]; at 57.5 µM (top of the series)): 0.404% (inactive) and -0.834% (inactive)
max response [1, 11]: -7.59% and -3.68%
max response [1, 12]: -4.32% and -4.82%

CN1CCN(CCCN2c3ccccc3Sc3ccc(Cl)cc32)CC1
outcome [2]: inactive
activity change, negative = inhibition ([1]; at 25.7 µM (top of the series)): -2.25% (inactive)
activity change, negative = inhibition ([1]; at 57.5 µM (top of the series)): 2.24% (inactive)
max response [1, 11]: -2.79% and -1.33%
max response [1, 12]: -5.2% and 2.08%
